In all, about 85,000 compounds went through this assay and about 440 (0.52%) showed an effect of 50% or more. This is one part of a sample in which strong results are shown more often than they occur.
Experiment: In vitro enzyme assay to detect hydrolysis of chlorophenol red-beta-D-[…] directly proportional to the number of Toxoplasma stably expressing beta-galactosidase
Type: functional, organism-based, Toxoplasma gondii
Design: scale not given: in the data most compounds retested in dose-response had high values

SMILES | Percent Effect (10 µM) | Percent Effect (50 µM)
CNc1cc(OC)ccn1 | – | -16.02%
C(Cc1noc(C2CNC2)n1)OCC1CC1 | – | 84.88%
O=C(NC1CCCSC1)N(CCO)C1CC1 (centres undefined) | – | 98.6%
N#Cc1cccc(NC(=O)NC2CCS(=O)(=O)C2)c1 (centres undefined) | – | 1.062%
CC(c1cccnc1)N(C)C(=O)c1ccccc1C#N (centres undefined) | – | -2.098%
CCCc1ccc(CN2CCC(NC(C)=O)C2)o1 (centres undefined) | – | 2.217%
CCN(CC)C(=O)CN1CCC(N)CC1 | – | -1.204%
Cn1nc2c(cc1=O)CN(c1ncnc3ccsc13)CC2 | 82.27% | –
OC1(CNCCCn2cc(Cl)cn2)CCCNC1 (centres undefined) | – | -11.83%
COc1ccc(CCC(=O)NCCNC(C)=O)cc1 | – | 21.36%
CC1(C)CN(c2ccnc3ccccc23)CC[S+]1[O-] (centres undefined) | – | 6.751%
Cc1cccc(Cn2cc(Br)c(NS(C)(=O)=O)n2)c1 | 46.94% | –
CN(Cc1ccccn1)Cc1csnn1 | – | 13.21%
NCc1cc2c([nH]c1=O)CCC2 | – | 5.937%
CC(CCc1ccccc1)NC(=O)CNCCCN(C)C.O=C(O)C(=O)O (centres undefined) | -5.52% | –
O=C(N1CCOCC1)[C@@]12CCO[C@@H]1CCN(C1CCC1)C2.O=C(O)C(F)(F)F | 41.32% | –
COc1ccc(C2CCCN2c2cnccn2)c(OC)c1 (centres undefined) | -3.299% | –
C[C@@H]1CN(C(=O)c2ccc(=O)[nH]c2)C[C@]1(C)O | – | 3.055%
CC(O)CN(CCN)C(=O)OC(C)(C)C (centres undefined) | – | -7.411%
Cc1ccc(C(=O)N2CCN(c3nccs3)CC2)o1 | – | 7.068%
Cc1nc(-c2ccc(NCCc3ccc(O)cc3)nc2)[nH]c(=O)c1C | 31.24% | –
Cc1n[nH]cc1CNCc1nccs1 | – | -5.718%
CNCC1CCN(C(=O)Nc2ccccc2)CC1 | – | -5.234%
Cc1noc(C)c1CN1CCCC(CS(C)(=O)=O)C1 (centres undefined) | – | -9.047%

SMILES | Percent Effect (10 µM) | Percent Effect (50 µM)
Cc1nc(C2(O)CCCNCC2)sc1CCOc1ccc(Cl)cc1.Cl (centres undefined) | 66.18% | –
OCCN1CCN(c2ccc3nnnn3n2)CC1 | – | 0.916%
NC(=O)CN(CCCO)Cc1ccccc1 | – | -1.308%
Cc1cnccc1NCCNC(=O)[C@H]1CCC[C@H](O)C1 | – | -11.82%
CCCn1cnnc1CNC | – | 0.9072%
CCc1cc(N2CCCC(CN)C2)n2nccc2n1 (centres undefined) | – | 8.07%
CCCc1nc(N2CCC(C)CC2)c2c(n1)c(C)nn2CC | 25.59% | –
CCN(CCCN1CCCC1)C(=O)c1cc[nH]n1 | – | -7.801%
CC(O)c1c(F)cccc1-n1cncn1 (centres undefined) | – | -28.05%
Cc1ocnc1CNC(=O)c1ccon1 | – | 99.22%
CCC(=O)N1CCN(c2ncnc3cc4c(cc23)OCCO4)CC1 | 75.76% | –
COc1c(CNC2CCOc3c(Cl)cccc32)c(C)nn1C.Cl (centres undefined) | -5.172% | –
COc1cc(NC(=O)CCN2CC(O)C2)cc(OC)c1 | – | -10.62%
O=C(CSc1nnnn1Cc1cccs1)NC1CC1 | – | -25.88%
COc1ccc(C(=O)CNC(=O)c2nc(Cl)sc2C(C)C)cc1 | 18.25% | –
C1CC(C2CNC2)CCO1 | – | 67.45%
N#Cc1ccc(C(=O)N2CCCO2)nc1 | – | -1.519%
Cc1c(NC(=O)c2cccc(Br)c2)c(C(=O)N(C)C)nn1C | 13.13% | –
COC(=O)c1cnc2c(c(C)nn2C)c1OC | 68.54% | –
CCN1CCCN(C(=O)c2ccccc2COC)CC1 | – | 3.121%
CN(C)CC(=O)NC(C)(C(N)=O)c1cccc(Cl)c1 (centres undefined) | – | 2.258%
COCC(=O)Nc1ccnn1-c1ccc(Cl)cc1 | 75.67% | –
Cc1cc(C(=O)NCC(C)C)nn1C | 9.135% | –
CCCS(=O)(=O)N1CCC(CC(=O)NC)CC1 | – | -1.732%

SMILES | Percent Effect (10 µM) | Percent Effect (50 µM)
CCN1CC2(CC1=O)CN(Cc1ccsc1)CCN(C(=O)C(C)C)C2.O=C(O)C(F)(F)F (centres undefined) | -7.478% | –
CCCn1ccnc1CNC(=O)c1ccc(F)c(O)c1 | – | 10.15%
COc1ccccc1CC1CCCN(C(=O)c2nccnc2N)C1 (centres undefined) | -6.18% | –
COc1ccc(CC(=O)NCC2CCCNC2)cc1F (centres undefined) | – | 55.41%
CC[C@H](N)C(=O)N(C)Cc1cccc(OC(F)(F)F)c1 | – | 4.147%
CNc1nnc(SCc2ncc(C)o2)s1 | – | -1.305%
Cc1cc(F)cc(C(=O)N(C)C(C)CN)c1 (centres undefined) | – | -5.582%
NC(=O)CN1CCCN(C(=O)c2sccc2Br)CC1 | – | 2.336%
CCn1c(SCC(=O)O)nnc1C(C)NC(=O)c1ccc(Cl)cc1 (centres undefined) | 60.13% | –
Cc1nn(C)c2c(N3CCN(C(=O)c4ccccc4)CC3)ncnc12 | -3.825% | –
CCN1CC2(CC1=O)CN(Cc1cccs1)CCN(C(=O)C(C)C)C2 (centres undefined) | -4.777% | –
Nc1n[nH]c(SCc2ccc3c(c2)OCCO3)n1 | – | 48.58%
O=C(Nc1nccs1)c1csc(NC2CCCC2)n1 | 94.63% | –
CC(Sc1n[nH]c(-c2ccccn2)n1)C(=O)N(C)C (centres undefined) | – | 2.084%
COC(=O)c1ccc(NC(C)=O)cc1 | – | 6.6%
COc1ccccc1NC(=O)CC#N | – | 50.64%
Cc1nc(C2(O)CCCNCC2)sc1CCOc1ccccc1.Cl (centres undefined) | -8.75% | –
Cc1cc(NCCO)nc2ccccc12 | – | -2.255%
Cc1nc(C2(O)CCCNCC2)sc1CCOc1ccc(F)c(F)c1.Cl (centres undefined) | 36.46% | –
CSCC(CCO)NC(=O)c1coc2ccccc12 (centres undefined) | – | -6.179%
Cc1[nH]/c(=N\C(=O)c2csc(NC3CC3)n2)sc1C | -0.3064% | –
O=C(CN1CCCC1c1noc(C2CC2)n1)NCCc1ccsc1 (centres undefined) | 19.94% | –
CN1CCC(NC(=O)c2ccc3ncccc3c2)C1=O (centres undefined) | – | 1.515%
CCc1ccc(CN(CCO)Cc2nccn2C)nc1 | – | 67.1%

SMILES | Percent Effect (10 µM) | Percent Effect (50 µM)
CCOCCN1CCN(CC(C)O)CC1 (centres undefined) | – | -13.93%
CN(C)S(=O)(=O)c1ccc(-c2nc(C#N)c(NC3CC3)o2)o1 | -1.829% | –
COCCn1cncc1CN1CCCC(C)(c2ccccc2)C1 (centres undefined) | 0.6483% | –
COCc1cccc(C(=O)Nc2ccncc2)c1 | – | -8.978%
CCC1=NC(SCC(=O)c2ccc(C)cc2)c2cc(CC)sc2N1 (centres undefined) | 65.66% | –
O[C@@H]1CN(Cc2ccccc2)C[C@@H]1O | – | 8.775%
CN(C)C(=O)C1OCCc2ccccc21 (centres undefined) | – | -9.561%
CC(=O)NCc1ccc(C(C)=O)s1 | – | 3.848%
CCCn1ncc(-c2ccnc(NC3CCCc4ccccc43)n2)c1C (centres undefined) | 4.434% | –
Cc1n[nH]/c(=N\C(=O)c2csc(NC3CC3)n2)s1 | – | 37.81%
CN(C)C(=O)C1(N)CCCC1 | – | 3.679%
c1ccc(N2CCCC2)nc1 | – | -4.186%
CCCNC(=O)c1ccc(CN2CCCC2)cc1 | – | 0.8478%
Cc1ccc(CN2Cc3nnn(C)c3C(COCC3CC3)C2)s1.O=C(O)C(F)(F)F (centres undefined) | -9.58% | –
COc1cccc(N2CCC(CNCc3cccc(C#N)c3)C2)c1 (centres undefined) | -3.388% | –
NCCC(=O)Nc1ccccc1 | – | 99.48%
O=C(Nc1cccnc1)NC1CCN(c2ccccc2OC(F)F)C1 (centres undefined) | -3.215% | –
CS(=O)(=O)c1cc(Cl)cc(CN)c1 | – | -21.93%
Cc1ccccc1OCCC(=O)OC(C)C(=O)Nc1sccc1C(N)=O (centres undefined) | -4.306% | –
CC(C)CC(C)CN1CCN(CCS(C)(=O)=O)CC1 (centres undefined) | – | -18.72%
O=c1cc(-c2cc(O)cc(CCC3CCCCN3)c2)cc[nH]1 (centres undefined) | 0.1729% | –
c1ccc(C2=NOC3(CCN(Cc4c[nH]c5ccccc45)CC3)C2)cc1 | 73.52% | –
Clc1ccccc1C1(c2ccnc(-c3ccncc3)n2)CCNCC1 | 16.95% | –
CCC(OC)c1n[nH]c(=O)n1Cc1cccc(OC)c1 (centres undefined) | – | -6.855%

SMILES | Percent Effect (10 µM) | Percent Effect (50 µM)
NCCc1cc(-c2ccncc2)[nH]n1 | – | 52.85%
N#CC1(NC(=O)C(O)Cc2ccccc2Cl)CCC1 (centres undefined) | – | -6.44%
OC1(c2ccccc2)CCCNCC1 (centres undefined) | – | 3.493%
COc1ccc2oc(CNC(C)(CO)CO)cc2c1 | – | 4.082%
CN(C)CCC1CN(C(=O)CCc2cccs2)CCO1 (centres undefined) | – | -11.11%
COCc1[nH][nH]c(=O)c1CCN | – | -30.62%
CN(C)c1cc(CNC(=O)c2cnccn2)ccn1 | 21.24% | –
CC(C)CC(C)(N)CO (centres undefined) | – | -4.909%
CCN(CC)C(=O)c1nnn(Cc2ccccc2)c1OC | -3.108% | –
CC(=O)c1c(C)nn(CC(=O)Nc2ccc(Br)cc2)c1C | 96.91% | –
O=C(OCC(F)(F)F)c1cccnc1 | – | -11.21%
CC(C)c1cc(NC(=O)c2ccc([S+]([O-])C(C)C)cc2)[nH]n1 (centres undefined) | 54.78% | –
CCn1nc(C)c(NC(=O)c2nnn(Cc3ccccc3)c2OC)c1C | 55.69% | –
Cc1ccc(CC(=O)Nc2cc(C(C)C)n[nH]2)cn1 | 86.76% | –
Cc1cccc(CC(=O)NCC2CCCNC2)c1 (centres undefined) | – | -6.216%
O=C(O)C(F)(F)F.O=C1COC2(CCN(S(=O)(=O)C3CC3)CC2)CN1c1cccnc1 | 59.25% | –
CSCC(=O)N1CCN(Cc2nccn2C)CC1 | – | 0.586%
CN(C)c1nc(CN)cs1 | – | -3.708%
CS(=O)(=O)CCN1CCC(C(N)=O)CC1 | – | 50.58%
Cc1c[nH]nc1C1CCN(C(=O)C2CCOCC2)C1 (centres undefined) | 9.496% | –
Cc1nc(CNC(=O)N(C)Cc2ccncc2)cs1 | – | -10.17%
NS(=O)(=O)CCNC(=O)c1ccc(-c2cccs2)s1 | – | 1.485%
Clc1cnn(CCN2CCN(C3CCNC3)CC2)c1 (centres undefined) | – | 12.09%
